# Results from the supplement of paper PMC10338343.
# ± gives the standard deviation. In all, about 3,000 sequences were measured (“pre-steady-state target cleavage rate”: median about 0.0079, highest 2% from about 0.2 on). Only a selection was taken, and the highest values are over-represented in it overall.
# Tested on: MILI (PIWIL2) piRISC loaded with piRNA #2 (26 nt)
# Assay: pre-steady-state target cleavage rate (min^-1); MIWI and MILI are mouse PIWI proteins and EfPiwi is from a freshwater sponge; tags in brackets are library labels; higher = faster piRNA-guided slicing of the target
# Conditions: guide: piRNA #2 5'p-UUAGGUAACCCAGUAGAUCCAGAGGA; auxiliary factor: 500 nM mouse GTSF1
# Description: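 Cleave-'n-Seq: a library of target RNAs (target site embedded in constant flanks, ACAGCATTCCGCGTTAGTGATATCCG... 5' flank; DNA-blocked outside the site) at 0.1 nM was incubated with 1 nM active mouse MILI or MIWI piRISC (synthetic 5'-monophosphorylated piRNA guide) with or without 500 nM mouse GTSF1 at 33 °C for 1 min to 16 h. Uncleaved targets were sequenced and normalised to non-target controls, and the pooled three trials were fitted to a burst-and-steady-state model to give the pre-steady-state cleavage rate (min^-1; k3 is constrained to at most 1e-4). Sequence is the target site only; target names encode pairing extent (gX:gY) and contiguous / 1-mismatch / 2-mismatch / bulge geometry. Fits with R² ≤ 0 are excluded.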
row,Sequence,pre-steady-state target cleavage rate
1,CUUAACCUCUUGGAUCUACUGGGUUACCUAA,0.245 ± 0.072
2,CUUAUCCUCUGGAUCUUCUGGGUUACCUAA,0.105 ± 0.019
3,CUUAACCUCUGGAUCUACUGGGUUUGCUAA,0.305 ± 0.066
4,CUUAUCCUCUGGAUCUACUGGGUUACCAA,0.123 ± 0.022
5,CUUAACCUCUGGAUCUACUGGGUUUCGUAA,0.128 ± 0.044
6,CUUAAGGAGUGGAUCUACUGGGUUACCUAG [g2:g21:cont:t1G],0.0456 ± 0.013
7,CUUAACCUCUCGAUCUACUGGGUUUCCUAA,0.138 ± 0.035
8,CUUAAGGUCUGGAUCUAGUGGGUUACGUAA,0.0114 ± 0.004
9,CUUAACCUCUGGAUCUUCUGGGUAACCUAA,0.0414 ± 0.016
10,CUUAAGGAGACGAUCUACUGGGUUACCUAU [g2:g19:cont:t1U],0.00667 ± 0.0036
11,CUUAUCCUCUAGGAUCUACUGGGUUACCUAA,0.049 ± 0.012
12,CUUAUCCUCUGGUAUCUACUGGGUUACCUAA,1.05 ± 0.33
13,CUUAACCUCUGGAUCUACUGGGUUUCCUAA,0.224 ± 0.062
14,CUUAAGCUCUGGCAUCUACUGGGUUACCUAA,0.453 ± 0.15
15,CUUAACCUCUGGAUCUGCUGGGUUACCUAA,0.097 ± 0.028
16,CUUAUCCUCUGGAUCUACUGGGCUUACCUAA,0.0139 ± 0.005
17,CUUAAGCUCUGCAUCUACUGGGUUUCCUAA,0.0656 ± 0.022
18,CUUAUCCUCUGGUUCUACUGCGUUACCUAA,0.0261 ± 0.0078
19,CUUAACCUCUGGAGCUACUGGGUUACCUAA,0.226 ± 0.049
20,CUUAUCCUCUGGAUCUACUGGGUUAGCUAA,0.129 ± 0.025
21,CUUAAGGACUGGAUCUACGGGGUUACCUAA,0.0466 ± 0.013
22,CUUAACCUCUGAUCUACUGGGUUACCUAA,0.0852 ± 0.019
23,CUUAAGGAGACCUAGAUCUGGGUAACCAAA,< 0.0001
24,CUUAUCCUCACCAUCUACUGGGUUACCUAA,0.127 ± 0.051

row,Sequence,pre-steady-state target cleavage rate
1,CUUAACCUCUGGGAUCUACUGGGUUACCUAA,0.168 ± 0.03
2,CUUAAGGAGGGGAUCUACUGGGUUACCUAA,0.0293 ± 0.022
3,CUUAUCCUCUCGAUCUACUGGGAUACCUAA,0.0565 ± 0.013
4,CUUAAGCUCUGGUAUCUACUGGGUUACCUAA,0.15 ± 0.038
5,CUUAACCUCUGGUUCUACUGGGUUACCUAA,0.141 ± 0.031
6,CUUAACCACUGGUUCUACUGGGUUACCUAA,0.112 ± 0.019
7,CUUAUCCUCUGGUUCAACUGGGUUACCUAA,0.225 ± 0.063
8,CUUAUCCUCUAGAUCUACUGGGUUACCUAA,0.224 ± 0.034
9,CUUAACCUCUGGAUCUACUGGGUUUACCUAA,0.0817 ± 0.019
10,CUUAUCCUCUGGAUCUAUGGGUUACCUAA,0.0334 ± 0.0086
11,CUUAACCUCUGGUUCUACUGGGUAACCUAA,0.14 ± 0.044
12,CUUAUCCUCUGCAUCUACUGGGUUUCCUAA,0.165 ± 0.071
13,CUUAUACCUCUGGAUCUACUGGGUUACCUAA,0.251 ± 0.058
14,CUUAUCCUCUGGAACUACUGGGUUAGCUAA,0.0654 ± 0.021
15,CUUAUCCUCUGGUUCUACUGGGUUACGUAA,0.634 ± 0.25
16,CUUAUCCUCUGGAUGUACUGGGUUACCUAA,0.108 ± 0.022
17,CUUAACCUCUGGUUCAACUGGGUUACCUAA,0.117 ± 0.035
18,CUUAAGCUCUGGUUCUACUGGGUUACCUAA,0.131 ± 0.027
19,CUUAUCCUCUGGUUCUACUGGGUUACCUAA,0.469 ± 0.1
20,CUUAAGGACUGCAUCUACAGGGUUACCUAA,0.0435 ± 0.015
21,CUUAUCCUCUGGUUCUACUGGGAUACCUAA,0.188 ± 0.078
22,CUUAUCCUCUGGAUCUACUGGGUUACCUCAA,0.0973 ± 0.019
23,CUUAACCUUGGAUCUACUGGGUUACCUAA,0.134 ± 0.041
24,CUUAACCUCUGGAUCUCUGGGUUACCUAA,0.00889 ± 0.0054

row,Sequence,pre-steady-state target cleavage rate
1,CUUAAGCUCUGGAUCUAGUGGGUUACCUAA,0.0282 ± 0.0073
2,CUUAUCCUCUGGUUCUACUGGGUUACCAAA,0.453 ± 0.15
3,CUUAAGCUCUGGAUCUACUGGGUUACGUAA,0.0464 ± 0.011
4,CUUAUCCUCUGCAUCUACUGGGUUAGCUAA,0.145 ± 0.054
5,CUUAUCCUCUGGAUCUACUGGGUUACCUGAA,0.384 ± 0.17
6,CUUAAGCUCUGGAUCUAGUGGGAUACCUAA,0.00824 ± 0.0045
7,CUUAAGCUCUGGAUCUUGUGGGUUACCUAA,0.00903 ± 0.0046
8,CUUAUCGUCUCGAUCUACUGGGUUACCUAA,0.0585 ± 0.014
9,CUUAUCCUCUGGAUCCUACUGGGUUACCUAA,0.0665 ± 0.018
10,CUUAAGGACAGGAUCUACUGGGUUACCUAA,0.0192 ± 0.013
11,CUUAUCCUCUGGAUCUCUGGGUUACCUAA,0.0227 ± 0.01
12,CUUAAGGAGAGGAAUCUACUGGGUUACCUAA,0.00399 ± 0.0036
13,CUUAUCCUCUGGUUCUACUGGGUUAGCUAA,0.235 ± 0.069
14,CUUAAGCCUCUGGAUCUACUGGGUUACCUAA,0.146 ± 0.043
15,CUUAAGGUCAGGUUCUACUGGGUUACCUAA,0.0166 ± 0.0093
16,CUUAACCUCUGGAACUACUGGGUUUCCUAA,0.311 ± 0.14
17,CUUAAGCUCUGGUUCUACUGGGUUUCCUAA,0.219 ± 0.085
18,CUUAUCCUCUGGAUCUACUGGGUAACCUAA,0.0929 ± 0.021
19,CUUAAGCUCUGCAUCUACUGGGUUACGUAA,0.0499 ± 0.016
20,CUUACCCUCUGGAUCUACUGGGUUACCUAA,0.11 ± 0.016
21,CUUAAGGAGAGGAUCUACUGGGUUACCUAA [g2:g20:cont:t1A],0.0156 ± 0.0072
22,CUUAUCCUGCUGGAUCUACUGGGUUACCUAA,0.0776 ± 0.018
23,CUUAUCCUCUGGAUCUACUGGGUUACCUCA,0.0902 ± 0.018
24,CUUAAGCUCUGGAUUACUGGGUUACCUAA,0.0142 ± 0.0047
